Data on nine molecules can be found in PubChem BioAssay (NCATS).

For one assay, the system named is CRL-7250. The assay is described as follows: Cytotoxic Profiling of Annotated Libraries Using Quantitative High-Throughput Screening (AID 1296008). Further: potency means the concentration at half of the fitted maximal effect. On max response: on the % scale 0 is the no-effect control and ±100 the full control effect. Particulars: Five cell lines viability, CellTiter-Glo ATP luminescence, 48-72 h; max response: stronger effect = lower value. In outline: (§1)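 Cytotoxicity was measured as CellTiter-Glo ATP luminescence, read after 10 min at room temperature. Compound treatment of the cells lasted 48 or 72 hr at 37 degrees Celsius in a qHTS format.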

The test system of assay [1] is HaCat. The description is as above. Conditions: Five cell lines viability, CellTiter-Glo ATP luminescence, 48-72 h; max response: stronger effect = lower value. A digest of the protocol: as §1
(ATP-based viability assays read luminescence as a measure of living cells.)

The test system of the next assay is KB-3-1. The description is as above. Particulars: Five cell lines viability, CellTiter-Glo ATP luminescence, 48-72 h; max response: stronger effect = lower value. A digest of the protocol: as §1
The next assay has as its system NIH3T3. Described as above. Conditions: Five cell lines viability, CellTiter-Glo ATP luminescence, 48-72 h; max response: stronger effect = lower value. A digest of the protocol:
as §1

Assay [2] relates to HACAT. The experiment in a line: qHTS assay to identify novel small-molecules to repurpose for Merkel cell carcinoma treatment (AID 1296009). Conditions: MCC and control cell lines, CellTiter-Glo viability, 72 h; at 44.8 µM (top of the series) unless noted. In outline:
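After compound transfer in DMSO, plates were kept 72 hr at 37 degree celsius. Luminescent ATP signal from CellTiter-Glo served as viability measure, normalized against DMSO and no-cell controls.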
In general terms: In qHTS, concentration-response curves come from the screen itself.

A further assay has as its system HEK293. The experiment in a line: Cytotoxic Profiling of Annotated Libraries Using Quantitative High-Throughput Screening (AID 1296008). Further: potency means the concentration at half of the fitted maximal effect. On max response: on the % scale 0 is the no-effect control and ±100 the full control effect. Particulars: Five cell lines viability, CellTiter-Glo ATP luminescence, 48-72 h; max response: stronger effect = lower value. In outline: as §1

Values joined by “and” are separate entries in the source; they are usually repeats but may differ in a detail not shown here. Equal entries are not always repeated. Records with an inconclusive call do not appear. Active and inactive are the calls of the source. The call rests on the fitted dose curve; in most records, active means well fitted inhibition curve with a large enough effect; inconclusive means small, poorly fitted or top-dose-only effect; inactive means flat fitted curve, though single readings scatter.
Further: nearly all actives have a fitted effect of over 60% in size.

`COc1ccc2ccc(=O)oc2c1CC=C(C)C`: the max response with CRL-7250 was -22% (inactive); in the assay with HaCat [1], -6.16% (inactive); with NIH3T3 it was -31.4% (inactive). Further, the call in the assay on KB-3-1 was inactive.
Take `COc1ccc(Cn2ccc3ccc(C(=O)NO)cc32)cc1`: the max response was -16.1% (inactive) and -2.36% (inactive) in the assay on CRL-7250; -11.8% (inactive) with HaCat [1]; 8.71% (inactive) with KB-3-1. Besides, the molecule was called inactive in the assay on HaCat [1], in the assay on KB-3-1 and in the assay with HACAT [2].
For `COc1ccc(C=CC(=O)Nc2ccccc2C(=O)O)cc1OC`, the max response with CRL-7250 was -5.04% (inactive); in the assay on HaCat [1], -7.89% (inactive); with KB-3-1, 7.16% (inactive); with NIH3T3 it was 0.371% (inactive).
For the molecule `CN(C)CCOc1ccc(C(=C(CCCl)c2ccccc2)c2ccccc2)cc1`, the max response with CRL-7250 was -7.14% (inactive); in the assay with HaCat [1], -3.54% (inactive); with KB-3-1 it was 7.38% (inactive). Besides, in the assay on NIH3T3, the molecule was classed as inactive.
For `COc1ccc(CCN(C)CCCOc2ccc(S(=O)(=O)c3[nH]c4ccccc4c3C(C)C)cc2)cc1OC`, the outcome in the assay with CRL-7250 was inactive. Moreover, the max response was -8.82% (inactive) in the assay with HaCat [1] and 5.18% (inactive) in the assay with KB-3-1.
On to `Cc1csc(-c2nnc(Nc3ccc(Oc4ncccc4-c4ccnc(N)n4)cc3)c3ccccc23)c1`, for which the max response in the assay with CRL-7250 was -3.89% (inactive) and -3.06% (inactive). In addition, in the assay with HaCat [1], the Potency is 0.148 µM (active).
Regarding `COc1ccc2c(c1)CC[C@H]1[C@@H]2CC[C@]2(C)[C@@H](NCCCCCCN3C(=O)C=CC3=O)CC[C@H]12`, the max response in the assay with CRL-7250 is -3.42% (inactive); in the assay with HaCat [1], 1.55% (inactive); in the assay on KB-3-1, -4.66% (inactive); in the assay with NIH3T3 it was -1.24% (inactive).
Take `O=C(NC[C@H](O)CO)c1ccncc1Nc1ccc(I)cc1F`: the Potency is 16.6 µM (active) with CRL-7250 and 8.33 µM (active) in the assay with NIH3T3. For the same molecule, in the assay on HEK293, the max response is -10.7% (inactive). For the same molecule, in the assay with KB-3-1, the outcome was inactive.
On to `Cc1nc2c([nH]1)CCN(C(=O)c1ccc(NC(=O)c3ccccc3-c3ccccc3)cc1)c1ccccc1-2`, for which the max response with CRL-7250 is 1.7% (inactive) and 3.01% (inactive); with HaCat [1], -0.498% (inactive); with KB-3-1 it was 0.364% (inactive) and -8.3% (inactive); in the assay on NIH3T3, 4.2% (inactive). In addition, the molecule was called inactive in the assay with HaCat [1], in the assay with NIH3T3 and with HACAT [2].
